Among the test systems are HCT-15 colon; HT29 colon; SNB-75 CNS; SNB-19 CNS; U251 CNS; PC-3 prostate; SK-MEL-5 melanoma; UACC-62 melanoma; LOX IMVI melanoma; SK-MEL-28 melanoma; SK-MEL-2 melanoma; EKVX NSCLC; SN12C renal; UO-31 renal; TK-10 renal; ACHN renal; CAKI-1 renal; A498 renal; CCRF-CEM leukemia; MOLT-4 leukemia.
Experiment in all cases: NCI-60 one-dose screen, 48 h (100 = growth as untreated, 0 = no growth, -100 = all killed)
Common to all, as to settings: 10 µM unless noted

Compounds without any hit were thinned out: in the full panel of roughly 83,000, 20% have a hit.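 Treatment: one concentration, 48 hours, 96-well format. Scoring: percent growth, with anything below 10 considered active.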 Values without a mark were called inactive. Active and inactive are the calls of the source.

As to `Cn1cc(-c2nc3c(F)cc4[nH]ncc4c3c3c2CCCC3)c(C(F)(F)F)n1`, the growth is 23.7% in the experiment with HCT-15 colon; 37.1% with HT29 colon; 22.5% in the experiment on SNB-75 CNS; 75.3% in the experiment with SNB-19 CNS; 59.8% in the experiment with U251 CNS; 0.262% (active) in the experiment on PC-3 prostate. For the same compound, the growth in the experiment on SK-MEL-5 melanoma is 40.2%; in the experiment on UACC-62 melanoma, 29.5%; in the experiment on LOX IMVI melanoma, 28.7%; with SK-MEL-28 melanoma, 51%; in the experiment on SK-MEL-2 melanoma, 49.2%; in the experiment with EKVX NSCLC, 38.3%. Also, the growth with SN12C renal is 49.4%; in the experiment on UO-31 renal, 18.1%; in the experiment on TK-10 renal, 24.7%; in the experiment with ACHN renal, 28.4%; with CAKI-1 renal, 18.6%; in the experiment with A498 renal, -15.1% (active). Further, the growth in the experiment with CCRF-CEM leukemia is -8.03% (active); with MOLT-4 leukemia, -18.9% (active).

In the case of `O=C(c1ccc(Br)cc1)C(Br)C(c1ccc(Cl)cc1)C(c1ccccc1)[N+](=O)[O-]` (stereo not given), the growth in the experiment with HCT-15 colon was 84.8%; in the experiment with HT29 colon, 87.3%; in the experiment on SNB-75 CNS it was 89.4%; with SNB-19 CNS, 93.9%; in the experiment on U251 CNS, 96.9%; in the experiment on PC-3 prostate it was 76.5%. The growth is 86.6% in the experiment with SK-MEL-5 melanoma; 71.8% with UACC-62 melanoma; 102% with LOX IMVI melanoma; 97.7% in the experiment on SK-MEL-28 melanoma; 110% in the experiment with SK-MEL-2 melanoma; 79.9% in the experiment with EKVX NSCLC. For the same compound, the growth with SN12C renal was 101%; in the experiment with UO-31 renal, 79%; in the experiment with TK-10 renal it was 103%; with ACHN renal it was 102%; in the experiment with CAKI-1 renal, 88.7%; in the experiment on A498 renal, 87.5%. Also, the growth with CCRF-CEM leukemia is 90.3%; in the experiment with MOLT-4 leukemia, 89.7%.

Regarding `O=C(Nc1ccccc1O)c1ccc(CNc2ccnc(C(F)(F)F)c2)cc1`, the growth in the experiment on HCT-15 colon is 67.5%; in the experiment on HT29 colon it was 75.8%; in the experiment on SNB-75 CNS, 55.9%; with SNB-19 CNS, 68%; with U251 CNS, 60.3%; with PC-3 prostate it was 57.7%. Further, the growth in the experiment with SK-MEL-5 melanoma is 38.1%; in the experiment with UACC-62 melanoma it was 32.8%; with LOX IMVI melanoma, 52.7%; in the experiment on SK-MEL-28 melanoma, 69.9%; in the experiment on SK-MEL-2 melanoma, 52.4%; with EKVX NSCLC, 52.7%. Moreover, the growth was 48.8% in the experiment on SN12C renal; 29.2% with UO-31 renal; 96.2% in the experiment on TK-10 renal; 43% with ACHN renal; 29.6% with CAKI-1 renal; 66.4% in the experiment with A498 renal. Further, the growth is -8.29% (active) in the experiment on CCRF-CEM leukemia and 9.24% (active) with MOLT-4 leukemia.

As for `C=C1C(=O)O[C@H]2[C@H]1CC/C(CNC(=O)Cc1c[nH]c3ccccc13)=C\CC[C@@]1(C)O[C@@H]21`, the growth was 15.6% in the experiment on HCT-15 colon; 1.86% (active) in the experiment on HT29 colon; 73.9% in the experiment on SNB-75 CNS; 57.5% in the experiment on SNB-19 CNS; 43.9% with U251 CNS; 49.9% with PC-3 prostate. Moreover, the growth in the experiment on SK-MEL-5 melanoma is 42.1%; in the experiment on UACC-62 melanoma it was -23.5% (active); in the experiment on LOX IMVI melanoma, -75.3% (active); with SK-MEL-28 melanoma, -29.9% (active); with SK-MEL-2 melanoma, 33.5%; with EKVX NSCLC, 79.3%. Further, the growth in the experiment on SN12C renal was 13.9%; with UO-31 renal, 34.9%; with TK-10 renal, -35.9% (active); in the experiment with ACHN renal it was 3.84% (active); with CAKI-1 renal, 14.7%; with A498 renal, 41.2%. Also, the growth with CCRF-CEM leukemia is -35.9% (active); in the experiment with MOLT-4 leukemia, -4.65% (active).

As for `Cc1ccc(O)c(NC(=O)c2cccc(Nc3ccnc(C(F)(F)F)c3)c2)c1`, the growth is 80% in the experiment on HCT-15 colon; 101% in the experiment with HT29 colon; 85% with SNB-75 CNS; 90.5% with SNB-19 CNS; 83.6% in the experiment on U251 CNS; 68% in the experiment with PC-3 prostate. Moreover, the growth with SK-MEL-5 melanoma was 20.7%; in the experiment on UACC-62 melanoma, 30.8%; with LOX IMVI melanoma it was 66.9%; in the experiment with SK-MEL-28 melanoma it was 100%; in the experiment on SK-MEL-2 melanoma, 82.7%; in the experiment on EKVX NSCLC, 41.7%. Besides, the growth was 39.9% with SN12C renal; 29.3% with UO-31 renal; 92.2% in the experiment on TK-10 renal; 57.8% in the experiment with ACHN renal; 41.6% with CAKI-1 renal; 96.1% in the experiment on A498 renal. The growth with CCRF-CEM leukemia is -1.16% (active); in the experiment with MOLT-4 leukemia it was -4.89% (active).

Take `CN1C(=O)N2CN3CCCN(C3)CN3C(=S)NC1C23` (stereo not given): the growth in the experiment with HCT-15 colon was 103%; in the experiment with HT29 colon, 95.2%; with SNB-75 CNS, 93.4%; in the experiment on SNB-19 CNS, 99.3%; with U251 CNS, 101%; in the experiment on PC-3 prostate, 98.4%. The growth was 100% with SK-MEL-5 melanoma; 101% with UACC-62 melanoma; 98.7% in the experiment with LOX IMVI melanoma; 119% in the experiment with SK-MEL-28 melanoma; 108% in the experiment on SK-MEL-2 melanoma; 104% with EKVX NSCLC. Also, the growth in the experiment with SN12C renal is 97.7%; in the experiment on UO-31 renal, 99.5%; in the experiment on TK-10 renal it was 108%; in the experiment with ACHN renal, 118%; in the experiment on CAKI-1 renal it was 98%; in the experiment with A498 renal, 98.9%. For the same compound, the growth in the experiment with CCRF-CEM leukemia was 90.2%; in the experiment with MOLT-4 leukemia, 111%.

`N#CSc1c[nH]c2ccc(/C=C/C(=O)/C=C(O)/C=C/c3ccc4[nH]cc(SC#N)c4c3)cc12`: the growth is -31% (active) in the experiment with HCT-15 colon; -10.1% (active) in the experiment on HT29 colon; 51.9% with SNB-75 CNS; 46.2% in the experiment on SNB-19 CNS; 7.38% (active) in the experiment on U251 CNS; 12% in the experiment with PC-3 prostate. Further, the growth in the experiment with SK-MEL-5 melanoma was 41.2%; in the experiment on UACC-62 melanoma, 26.3%; in the experiment with LOX IMVI melanoma, -75.8% (active); in the experiment with SK-MEL-28 melanoma it was 31.8%; in the experiment on SK-MEL-2 melanoma, 34.2%; in the experiment on EKVX NSCLC it was 28.8%. The growth with SN12C renal is 18.4%; in the experiment with UO-31 renal, -40.1% (active); in the experiment with TK-10 renal, 8.11% (active); in the experiment with ACHN renal it was 0.691% (active); in the experiment on CAKI-1 renal, 11.9%; in the experiment with A498 renal, 90.5%. For the same compound, the results for the growth in the experiment with CCRF-CEM leukemia and in the experiment with MOLT-4 leukemia were 2.04% (active) and -28.2% (active), respectively.

For the origin of these results see PubChem BioAssay (NCI).
